Hits are enriched below; roughly 8.1% of the tested compounds scored in any of these assays.
ClpP mod = qHTS Assay for Activators of ClpP | purified B. subtilis ClpP, FRET peptide cleavage, 20 min | Potency, µM (titrated, usually from 57.5 µM), for the others: at the top dose activity change, negative = active | 340,000 compounds, 1.9% hits; active means well fitted falling curve with a large enough effect; inconclusive means small, poorly fitted or top-dose-only effect; inactive means no such curve, though single readings can be large or run the other way; further: the source files actives as falling curves though it sought activators and does not explain the sign; nearly all actives have a fitted effect of over 65% in size
Target sequence (P80244 whole entry, looked up): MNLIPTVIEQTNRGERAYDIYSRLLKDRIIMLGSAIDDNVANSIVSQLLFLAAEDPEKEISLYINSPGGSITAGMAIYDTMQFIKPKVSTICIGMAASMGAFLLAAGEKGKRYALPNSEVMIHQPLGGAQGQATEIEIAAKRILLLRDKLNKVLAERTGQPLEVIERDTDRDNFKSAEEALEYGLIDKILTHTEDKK
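FRET quenching reversal measured ClpP activation: 10 microg/mL B. subtilis ClpP at pH 8 with the FRET-FV decapeptide, read at 430 nm after 320 nm excitation. The 20-min minus 0-min signal was scaled between DMSO/no-enzyme wells and ADEP (5.8 microM final).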
Gal4-VP16 FLuc = inhibits Gal4-VP16 luciferase reporter, ROR gamma counter-screen; Drosophila S2 Gal4-VP16 UAS-luciferase, luminescence, 20 h; Potency, µM (top dose mostly 53.6 µM), without a hit: at the top dose activity, negative = inhibition, actives largely listed as inhibitors; 310,000 compounds, 3.5% hits; AID 2546;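 further: Gal4-VP16 expression switched on by copper sulfate through the metallothionein promoter; on the % scale 0 is the no-effect control and ±100 the full control effect; nearly all actives have a fitted effect of over 50% in size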
Epigenetic derep = regulators of epigenetic silencing causing reporter derepression in mouse cells; murine LDR cells, GFP reporter derepression, 30 h; Potency, µM (top dose mostly 53.9 µM), for the others: at the highest dose GFP activation, hits mostly activators; 280,000 compounds, 0.2% hits; AID 1865; further: % of control where 0% means no effect; nearly all actives have a fitted effect of over 60% in size
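Murine LDR cells bearing a silenced CMV-driven GFP reporter were exposed to compound for 30 h at 37 C. After PBS washes, GFP-positive cells (20-120 um objects) counted by laser-scanning microplate cytometry.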
Sfp PPTase inh = blocks B. subtilis Sfp PPTase activity. Q9F4F7. Biochemical Sfp PPTase activity, qHTS. Potency, µM, for the others: largest response in the series, negative = inhibition, actives largely listed as inhibitors. 310,000 compounds, 3.5% hits. AID 1490;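 further: the enzyme is Sfp with the accession as filed and its product quenches rhodamine fluorescence; 0% = enzyme reaction without inhibitor and -100% = no enzyme wells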
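Step 1, compound plus 15 nM Sfp-PPTase, 15 min, room temperature. Step 2, add rhodamine-CoA (5 uM) and BHQ-2-YbbR (12.5 uM). Step 3, read 525/598 nm fluorescence at 0 and 30 min.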
RORg inh = inhibitors of mouse ROR gamma transcriptional activity | Potency, µM (series often up to 53.6 µM), for the others: at the top dose activity change, negative = inhibition, most hits filed as inhibitors | 310,000 compounds, 5.4% hits | AID 2551 | P51450 | Drosophila S2 Gal4-RORgamma UAS-luciferase reporter, 20 h; further: on the % scale 0 is the no-effect control and ±100 the full control effect; nearly all actives have a fitted effect of over 60% in size
Target sequence (P51450 whole entry, looked up, the tested form may be a part): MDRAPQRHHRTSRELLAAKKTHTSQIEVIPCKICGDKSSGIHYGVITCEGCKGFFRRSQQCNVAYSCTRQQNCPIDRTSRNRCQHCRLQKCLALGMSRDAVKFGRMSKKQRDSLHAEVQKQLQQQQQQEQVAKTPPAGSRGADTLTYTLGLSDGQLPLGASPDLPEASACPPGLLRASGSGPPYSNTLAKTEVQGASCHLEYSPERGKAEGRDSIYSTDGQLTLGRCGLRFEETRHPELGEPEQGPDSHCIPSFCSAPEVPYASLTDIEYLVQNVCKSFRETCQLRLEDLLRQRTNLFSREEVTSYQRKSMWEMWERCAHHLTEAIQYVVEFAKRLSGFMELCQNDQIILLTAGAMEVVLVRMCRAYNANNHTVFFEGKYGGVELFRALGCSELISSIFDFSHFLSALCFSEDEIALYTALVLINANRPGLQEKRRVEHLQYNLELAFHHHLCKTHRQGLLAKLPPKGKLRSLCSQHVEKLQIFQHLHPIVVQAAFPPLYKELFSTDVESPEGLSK
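Luciferase reporter read in Schneider cells carrying Gal4-RORγ (mouse) and UAS-Photinus luciferase; cells given compound 1 h before 700 uM copper sulfate induction, then incubated 20 h at ambient temperature.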
PINK1 expr mod = PINK1 expression modulation. PINK1 immunofluorescence, high-content cytometry, 24 h. Potency, µM (doses to about 76.6 µM), without a hit: at the highest dose activation (PINK1 increase), usual class: activators. 410,000 compounds, 0.2% hits; active means well fitted activation curve with a large enough effect; inconclusive means small, poorly fitted or top-dose-only effect; cell line not stated here; further: % of control where 0% means no effect; nearly all actives have a fitted effect of over 65% in size
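Decision-based qHTS: stable cells, 24 h exposure to five compound concentrations, CCCP as control. Fixed cells stained for PINK1 plus nuclear, mitochondrial and cell markers, cytometer read.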
Numbers without * were called inactive; ? = inconclusive; . = no result given; ! = a repeat was not active; [ ] = dose if it differs, or a comment. Unless noted, the call rests on the fitted dose curve; in most records, active means well fitted curve in the direction sought with a large enough effect; inconclusive means small, poorly fitted or top-dose-only effect, or another doubt; inactive means no such curve, though single readings can be large; an effect the other way counts as inactive or inconclusive. Potency means the concentration at half of the fitted maximal effect.

SMILES | ClpP mod | Gal4-VP16 FLuc | Epigenetic derep | Sfp PPTase inh | RORg inh | PINK1 expr mod
CCC(C)Nc1nc(Cl)nc(NCCOc2ccccc2)n1 (stereo not drawn) | 28µM* | -12% | 2% | 1% | 19% | 5%
COc1ccccc1O | 3% | -2% | . | 2% | 17% | 2%
COc1ccc(-c2c(-c3ccc(O)cc3O)n[nH]c2C(F)(F)F)cc1 | -6% | 10µM* | 4% | 4% | -68% | 2%
COc1cc2nc(CN(CCO)C3CS(=O)(=O)CC3O)nc(N3CCCCC3)c2cc1OC (stereo not drawn) | . | . | . | . | . | 0%
COc1ccccc1CNC(=O)Cn1c(=O)oc2cc(S(=O)(=O)NCc3ccccc3)ccc21 | -4% | . | -1% | . | . | 1%
COc1cc(SC)ccc1C(=O)OCC(=O)NCC(C)C | 40µM* | -2% | -2% | 8% | 13% | 5%
CCN(CC(=O)Nc1ccc2c(c1)CCC2)Cc1nc2ccccc2c(=O)[nH]1 | -2% | -3%[0.365 µM] | -3% | ? | 5µM* | 2%
COc1cc2c(cc1OC)-c1cc(NC3CCCC3)nc(=O)n1CC2 | 32µM* | 2% | 0% | -20% | ? | 1%
Cc1ccc(C(=O)/C=C2\NCC(C)NC2=O)cc1 (stereo not drawn) | -2% | 10µM* | 0% | 6% | 8.9µM* | -1%
Cc1cc(S(=O)(=O)Nc2ccc(C(=O)N3CCN(C(=O)c4ccco4)CC3)cc2)ccc1F | 0% | ? | -3% | 2% | 29% | 0%
Cc1c(N2C(=O)/C(=C\C3CC=CCC3)SC2=S)c(=O)n(-c2ccccc2)n1C (stereo not drawn) | 0% | -18%[10 µM] | 0% | 50µM* | ? | 7%
CC(C)Nc1nc(Cl)nc(NCCOc2ccccc2)n1 | . | 2% | 0% | 13% | ? | -1%
N=c1ccn(Cc2cccc(F)c2)cc1 | 0% | 10µM* | -4% | 21% | ? | 0%
COc1ccc(OC)c(C2C=C(C34CC5CC(CC(C5)C3)C4)NC(=S)N2)c1 (stereo not drawn) | . | 3.2µM* | 0% | -8% | 3.2µM* | 3%
COCCn1c(C)cc(C2=NNC(=NC3CC3)SC2)c1C | 1% | 1.1µM* | -1% | 50µM* | 1.1µM* | 0%
COc1ccc(/C=C/C(=O)N2CCN(c3ccccn3)CC2)cc1 | -3% | -12% | . | 4% | -16% | 1%
CCCc1[nH]n(-c2nc3ccccc3s2)c(=O)c1C=NCCCN(CC)CC | . | -19% | 1% | 19% | 20µM* | 2%
Cc1ccc(C)c(NC(=O)CSc2nc3nccnc3c(=O)n2CCc2c[nH]c3ccccc23)c1 | 0% | . | 2% | . | . | 0%
Cc1ccccc1-c1n[nH]c(=S)o1 | ? | -4% | 3% | -17% | -26% | -2%
O=C(N/N=C1\CCc2ccccc21)c1ccncc1 | -1% | -7% | -5% | 15% | -24% | 1%
COCCn1c(CNC(=O)c2cccc(C)c2)nc2cccnc21 | 0% | . | 0% | . | . | 2%
O=C(NC(=S)Nc1ccc(N2CCCCC2)cc1)c1cccs1 | 1% | 5µM* | 0% | ? | 3.2µM* | 6%[38.3 µM]
O=C1CC(Cc2ccccc2)C(=O)N1Cc1ccco1 (stereo not drawn) | -1% | -14% | -3% | 14µM* | 19% | 1%
O=C(CSc1ccccc1)N/N=C/c1ccccc1O | . | 1.6µM* | -1% | -1% | 0.63µM* | 0%
O=C(CS(=O)c1ccc(C(F)(F)F)cc1[N+](=O)[O-])Oc1ccccc1 (stereo not drawn) | -2% | 0% | ? | 13% | -15% | -3%
SMILES | ClpP mod | Gal4-VP16 FLuc | Epigenetic derep | Sfp PPTase inh | RORg inh | PINK1 expr mod
COc1cccc(N2CCN(C(=O)CCCCCNc3nc(=S)[nH]c4ccccc34)CC2)c1 | . | ? | -2% | 10% | 8.9µM* | -1%
S=C(S)O[C@@H]1C[C@@H]2C[C@H]1[C@@H]1CCC[C@H]21 | . | 1µM* | 1% | 12% | 0.56µM* | .
Brc1ccc(CNc2nc3ccccc3n2CCN2CCCCC2)cc1 | 1% | -22% | 0% | 6% | ? | ?
CC(C)CCCC(C)C1CCC2C3CC=C4CC(O)CCC4(C)C3CCC12C (stereo not drawn) | . | 1% | 0% | 1% | 9% | .
Cc1ccc(NC(=O)CN(C)S(=O)(=O)c2ccc3c(c2)n(C)c(=O)c(=O)n3C)c(C)c1 | 32µM*! | -10% | -4% | 19% | -2% | 1%
COc1ccc(S(=O)(=O)N(CCc2ccccc2)CC(=O)Nc2cc(C)cc(C)c2)cc1OC | -1% | . | -2% | . | . | 1%
COc1ccccc1C(=O)Nc1nnc(-c2ccc(F)cc2)s1 | . | 23% | . | 4% | 41% | 1%
CCSC1=C(C#N)C(c2ccccc2OC)CC(=O)N1 (stereo not drawn) | -4% | 5% | -1% | 2% | 27% | -1%
COc1cc(C(=O)Nc2nnc(S(=O)(=O)N(C)c3ccccc3)s2)cc(OC)c1OC | -7% | . | 10µM* | . | . | 0%
CCN(CC)CC(=O)Nc1cc(N(C)C)nc2ccccc12 | . | 18% | 1% | 50µM* | -15% | 1%
Cc1cc(=O)[nH]c(SCC(=O)c2ccccc2)c1C#N | -1% | -1% | -2% | 20µM* | 6% | -3%
COc1cccc(C2(CC(=O)N3CCN(c4ccccn4)CC3)CC(=O)N(C3CCCC3)C2=O)c1 (stereo not drawn) | . | . | . | . | . | -1%
O=C(O)Cn1cnc2c(=S)nc[nH]c21 | 1% | 1% | 2% | 8.9µM* | -9% | 1%
CC1(C)Cc2c(C#N)c(SCC(=O)c3ccccc3)nc(N3CCOCC3)c2CO1 | -6% | 4% | 1% | 14µM* | -3% | -1%
COc1ccc(CCNC(=O)C2=CC=CN3CCS(=O)(=O)N=C23)cc1 | -21% | . | . | . | . | -1%
CCOC(=O)c1c(NC(=O)c2ccco2)sc(C(=O)N2CCCC2)c1C | -5% | -1% | -1% | -22% | -17% | -1%
O=C(N/N=C/c1cccc(F)c1)c1cc(-c2ccco2)nc2ccccc12 | 32µM* | 13% | 0% | -5% | -8% | 6%
CCOC(=O)c1ccc2c(c1)C1C=CCC1C(C(=O)OCC)N2 (stereo not drawn) | . | -4% | . | 45µM* | ? | 1%
O=C1c2ccc3c4c(ccc(c24)C(=O)N1c1cccc(O)c1)CC3 | . | -3% | -2% | 5% | 3% | -2%
COc1ccc(CNC[C@@H](CCCCN(C)Cc2ccc(OC)cc2)N2C[C@H](c3ccccc3)N(CCc3ccc(Cl)c(Cl)c3)C(=O)C2=O)cc1 | 0% | 5µM* | -1% | 28µM* | 5.6µM* | -2%
O=C(Cn1c(=O)n(Cc2ccco2)c(=O)c2oc3ccccc3c21)Nc1ccc(F)cc1F | ? | . | 14% | . | . | ?
O=c1cc(-c2ccccc2)oc2cc(O[C@@H]3O[C@H](CO)[C@@H](O)[C@H](O)[C@H]3O)c(O)c(O)c12 | . | -6% | -3% | 50µM* | -4% | .

Screening results deposited in PubChem by National Center for Advancing Translational Sciences (NCATS).
